Results on 37 molecules are retold here after PubChem BioAssay AID1233 (SRMLSC, 2008).

Measured potencies and affinities stand elsewhere. Unmarked numbers belong to inactive results.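 The calls were made as follows: active = a dose-response curve fit returns a half-maximal inhibitory concentration, extrapolated values included; inactive = the fit returns no such concentration.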

For this assay, the target named is HMG-CoA reductase [Enterococcus faecalis] (UniProt Q9FD70). The assay can be described thus: class II HMG-CoA reductase inhibition potency – biochemical, Enterococcus faecalis, confirmation (AID 1233).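 Also: 0% = full reaction carrier wells and 100% = background wells lacking mevalonate.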 To be noted: purified E. faecalis HMGR, NADPH absorbance 340 nm kinetics; series mostly up to 100 µM; inhibition: at the top concentration.
Usually inhibition stands for the change of the read-out against control, counted positive when it falls. Turning to `COC(=O)c1ccccc1NC(=O)CSc1nnc(CNS(=O)(=O)c2ccc(C)cc2)n1C`, the “inhibition” value is -6.83%.

For `O=C(Nc1ccccc1)Nc1ccc2ocnc2c1`, the “inhibition” value is -4.39%.

For the molecule `COn1c(SCc2ccc(C)cc2C)nc2ccccc2c1=O`, the “inhibition” value is 0.13%.

As for `CNc1cc(N2CCCCCC2)ccc1[N+](=O)[O-]`, the “inhibition” value is -0.58%.

Consider `COCCCNC(=O)CCCC(=O)NCCCOC`, for which the “inhibition” value was -2.96%.

Take `COC(=O)CNC(=O)CSc1nnc2cc(C)c3ccccc3n12`: the “inhibition” value was -1.92%.

Consider `COc1ccc(N=CC2=C(O)c3ccccc3C2=O)c(OC)c1`, for which the “inhibition” value is -11.6%.

As to `COc1ccc(C(=O)NC2CCN(C(=S)NCCc3ccccc3)CC2)cc1`, the “inhibition” value is -7.64%.

Turning to `CN(C)CCNC(=O)c1ccc(COc2ccc(Cl)cc2Cl)cc1`, the “inhibition” value was -1.14%.

As to `COCc1c(C(=O)Nc2nc(C)cs2)oc2ccccc12`, the “inhibition” value is -0.65%.

As to `Cc1ccc(N2CCN(C(=O)c3ccccc3NC(=O)/C=C\C(=O)O)CC2)cc1`, the “inhibition” value is -3.89%.

On to `Cc1ccccc1Nc1nnc(SCc2nc3ccccc3c(=O)[nH]2)s1`, for which the “inhibition” value is -11.1%.

With `CN(C)S(=O)(=O)c1ccc(NC(=O)N2CCOCC2)cc1`, the “inhibition” value is -2.88%.

In the case of `CCOc1ccc(CN2CCN(Cc3cc4ccccc4[nH]3)CC2CCO)cc1` (configuration not stated), the “inhibition” value is -1.61%.

As for `ON/C=N/C(=S)Nc1ncc(C(F)(F)F)cc1Cl`, the “inhibition” value is -7.37%.

With `COc1ccc(CNC(=O)COC(=O)[C@H](Cc2c[nH]c3ccccc23)NC(=O)c2cccs2)cc1`, the “inhibition” value is -3.37%.

On to `CN(C)C(=O)CSc1n[nH]c(=O)[nH]c1=O`, for which the “inhibition” value is -1.34%.

As for `Cc1ccc(C2C(C(=O)c3ccco3)=C(O)C(=O)N2c2nnc(C)s2)cc1` (configuration not stated), the “inhibition” value was -3.22%.

Regarding `COc1ccc(-c2nn(-c3ccccc3)cc2/C=N/Nc2cccc(C(=O)O)c2)cc1`, the “inhibition” value was 3.14%.

Regarding `CCCCCC(=O)Nc1ccc(Cc2ccncc2)cc1`, the “inhibition” value was 0.09%.

For `Clc1cccc(CN2CCC(Cc3ccccc3)CC2)c1`, the “inhibition” value is -2.19%.

With `Cc1ccc(NC(=O)CCc2ccc(S(=O)(=O)N3CCOCC3)cc2)c(C)c1`, the “inhibition” value is -6.25%.

As to `Cc1cccc(C(=O)Nc2cc(=O)n(C)c(=O)n2C)c1`, the “inhibition” value was 0.43%.

For the molecule `Cc1ncc([N+](=O)[O-])n1CC(C)O` (configuration not stated), the “inhibition” value was -3.39%.

`Cc1c(CN2CCc3c([nH]c4ccccc34)C2C2CCCCC2)cnn1C` (configuration not stated): the “inhibition” value is -10%.

Consider `O=C(COC(=O)C1CCC(=O)N1)Nc1ccc(Br)cc1` (configuration not stated), for which the “inhibition” value is -3.48%.

In the case of `CCCCn1c(=O)c2ccccc2c2ccccc2c1=O`, the “inhibition” value was -3.5%.

For the molecule `CC(C)OC(=O)CC(NC(=O)OC(C)(C)C)c1ccccc1` (configuration not stated), the “inhibition” value is 1.43%.

As for `C=CCn1c(Oc2ccccc2)nc2c1c(=O)n(C)c(=O)n2C`, the “inhibition” value is 0.56%.

`COc1ccc(C)cc1NC(=O)COC(=O)C1CCN(C(=O)c2ccc(Cl)cc2)CC1`: the “inhibition” value was -3.39%.

On to `Cc1ccc(S(=O)(=O)N(C)C)cc1NC(=O)COC(=O)CCC(=O)c1cccs1`, for which the “inhibition” value is -2.47%.

Regarding `Cc1nn(-c2cc(N3CCCCCC3)ccc2[N+](=O)[O-])c(=O)c2ccccc12`, the “inhibition” value is -0.09%.

In the case of `CCCNCc1cc(OC)c(OCc2ccccc2)cc1Br`, the “inhibition” value is -4.86%.

Turning to `CC1CCN(c2cc(N)c(Cl)cc2[N+](=O)[O-])CC1`, the “inhibition” value was -3.93%.

With `COC1(OC)N=C(NC(=O)Nc2ccccc2)C2(C#N)C(c3ccccc3)C12C#N` (configuration not stated), the “inhibition” value is -1.26%.

Turning to `COc1ccc(CC(=O)OCc2cc(=O)n3cc(Br)ccc3n2)cc1OC`, the “inhibition” value was -1.03%.

In the case of `O=C(NCc1ccccc1Cl)c1cc([N+](=O)[O-])ccc1Cl`, the “inhibition” value was -4.55%.
